Reference: PubChem BioAssay AID1233 (SRMLSC, 2008)
Results with a measured potency or affinity are listed apart. A number with no mark means an inactive call.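 Rule for the calls: active = a dose-response curve fit returns a half-maximal inhibitory concentration, extrapolated values included; inactive = the fit returns no such concentration.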

molecular target: HMG-CoA reductase [Enterococcus faecalis] (UniProt Q9FD70); test: class II HMG-CoA reductase inhibition potency – biochemical, Enterococcus faecalis, confirmation (AID 1233);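 note: 0% = full reaction carrier wells and 100% = background wells lacking mevalonate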; details: purified E. faecalis HMGR, NADPH absorbance 340 nm kinetics; series mostly up to 100 µM; inhibition: at the top concentration

First: CCOC(=O)C1CCN(C(=O)c2c(-c3ccccc3)noc2C)CC1
Second: CC1(C)CNC(=O)c2sc(NC(=O)c3ccccc3)nc2C1
The “inhibition” value of the first is lower: -3.39% for the first, -0.14% for the second.

First: Cc1cc(=O)[nH]c(SCCOc2ccc3c(c2)CCC3)n1
Second: COc1ccc(NC(=O)N(Cc2cc3ccc(OC)cc3[nH]c2=O)CC2CCCO2)cc1 (stereo not drawn)
The “inhibition” value of the first is higher: -3.48% for the first, -3.89% for the second.

Compared with `CCOc1ccc(-c2[nH]ncc2Oc2ccccc2OCC)c(O)c1`, `COc1ccc2cc(C3NC(=O)c4ccccc4N3)c(Cl)nc2c1` (stereo not drawn) is higher in “inhibition” value: -7.1% for the first, -3.73% for the second.

First: O=C1NC(=O)/C(=C/C(=O)N2CCOCC2)S1
Second: O=C(CSc1nc2ccccc2n1CCc1ccccc1)N1CCOCC1
The “inhibition” value of the first is lower: -3.27% for the first, -2.07% for the second.

First: CCCCC(c1nnnn1CCOC)N1CCN(CC)CC1 (stereo not drawn)
Second: CCCCOC(=O)c1nc[nH]c1C(=O)OCCCC
The “inhibition” value of the first is higher: 1.84% for the first, -4.01% for the second.

Compared with `COc1cc(OC)cc(C(=O)NC(C(=O)O)C23CC4CC(CC(C4)C2)C3)c1` (stereo not drawn), `Cc1cc(C)nc(NC(=O)CCCC(=O)O)c1` is higher in “inhibition” value: -10.5% for the first, -1.66% for the second.

First: COc1ccc(NC(=S)NCc2cccn2C)cc1
Second: Cc1ccccc1NC(=S)NCc1ccc2c(c1)cc(C)n2C
The “inhibition” value of the first is higher: -0.21% for the first, -9.31% for the second.

Going from `CN(C)S(=O)(=O)N1CCN(S(=O)(=O)N2CCOCC2)CC1` to `COc1cc(S(=O)(=O)N2CCC(c3nc4ccccc4s3)CC2)ccc1S(=O)(=O)NC1CCCC1`, the “inhibition” value falls from -0.28% to -5.67%.

Going from `Cc1c(NS(=O)(=O)c2ccc3c(c2)Cc2ccccc2-3)c(=O)n(-c2ccccc2)n1C` to `Cc1c(NC2(c3nnnn3-c3ccc(Br)cc3)CCCCC2)c(=O)n(-c2ccccc2)n1C`, the “inhibition” value falls from -2.26% to -7.18%.

First: CCN(CC)CCNC(=O)C(=O)NCC1OCCN1C(=O)c1ccc2c(c1)OCO2 (stereo not drawn)
Second: O=C(COC(=O)CNC(=O)c1ccccc1F)Nc1ccc2c(c1)OCCO2
The “inhibition” value of the first is lower: -4.7% for the first, -0.28% for the second.

First: NC(=S)NNC(=O)c1cccc(Br)c1
Second: Cc1ccc(/C=C/S(=O)(=O)NCC(=O)O)cc1
The “inhibition” value of the first is lower: -10.2% for the first, 0.69% for the second.

First: CCCNC(=O)c1cc2c(C(F)(F)F)nn(C)c2s1
Second: Cc1cccnc1NC(=O)Cn1nc([N+](=O)[O-])cc1C
The “inhibition” value of the first is higher: -1.54% for the first, -11.3% for the second.

First: Cn1c(CO)cnc1SCc1ccc(F)cc1
Second: Brc1ccc(CSc2nnc3ccccn23)cc1
The “inhibition” value of the first is higher: -3.85% for the first, -5.51% for the second.

First: CCOc1ccc(/C=N/NC(=O)CC(=O)Nc2ccc(Cl)c(Cl)c2)cc1
Second: Cc1ccc(NC(=O)C(=O)NCc2ccc(/C=N/NC(=O)c3c(C)nc4cc(C)ccn34)o2)cc1
The “inhibition” value of the first is higher: -0.69% for the first, -1.84% for the second.

First: Cc1csc(NC(=O)c2cnccn2)n1
Second: CC(=O)c1ccc(NC(=O)c2ccc(NC(=O)CCS(=O)(=O)c3cccs3)cc2)cc1
The “inhibition” value of the first is higher: 0.35% for the first, -2.59% for the second.

Going from `CCN(CC)CCOc1nc(C)nc2c1oc1ccccc12` to `COc1ccc(N=c2ssnc2Cl)cc1`, the “inhibition” value falls from -5.2% to -7.45%.

First: Cn1cnnc1Sc1ccc(C(=O)OCC(=O)NC2CC2)cc1[N+](=O)[O-]
Second: NC(=O)CSc1nnc(-c2ccc([N+](=O)[O-])cc2)o1
The “inhibition” value of the first is lower: -7.72% for the first, -0.33% for the second.

Going from `CCS(=O)(=O)CCn1c([N+](=O)[O-])cnc1C` to `CC(=O)Nc1ccc(S(=O)(=O)N2CCCC2C(=O)O)cc1` (stereo not drawn), the “inhibition” value rises from -4.31% to 1.14%.

First: O=C(COC(=O)CCS(=O)(=O)c1ccc(Cl)cc1)NCCc1ccccc1
Second: Cc1ccccc1-n1nc(C)c2cc(C(=O)N3CCN(S(=O)(=O)c4ccc(F)cc4)CC3)sc21
The “inhibition” value of the first is higher: -1.92% for the first, -8.54% for the second.
